Bioassay records: PubChem, National Center for Advancing Translational Sciences (NCATS)
Most compounds without a hit are left out; they make up all but 12% or so of the library.
AmpC no deterg – blocks E. coli AmpC beta-lactamase in detergent-free assay. P00811. AmpC nitrocefin hydrolysis, absorbance 480 nm, 0.0001% Triton. Potency, µM (doses to about 57.1 µM), inactives show top-dose activity change, negative = inhibition, most hits filed as inhibitors. 330,000 tested, 0.52% active. AID 485341;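 also: plate controls were no compound for no effect and no enzyme for full effect; nearly all actives have a fitted effect of over 20% in size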
Target sequence (P00811 whole entry, looked up): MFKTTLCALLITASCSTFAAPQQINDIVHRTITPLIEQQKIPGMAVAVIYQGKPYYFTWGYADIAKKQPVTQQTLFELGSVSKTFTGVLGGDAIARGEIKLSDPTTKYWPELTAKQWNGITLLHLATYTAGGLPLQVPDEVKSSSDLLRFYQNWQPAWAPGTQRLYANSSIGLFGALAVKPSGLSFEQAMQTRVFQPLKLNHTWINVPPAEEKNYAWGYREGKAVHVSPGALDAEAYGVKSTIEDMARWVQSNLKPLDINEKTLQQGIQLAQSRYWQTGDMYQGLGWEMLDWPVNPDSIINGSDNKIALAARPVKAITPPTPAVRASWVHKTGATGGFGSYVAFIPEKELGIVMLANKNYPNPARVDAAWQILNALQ
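AmpC (5.3 nM in the dispensed reagent) in 20 mM phosphate pH 7.0 with 0.01% (detergent screen) or 0.0001% Triton X-100 was preincubated with compounds for 15 min at room temperature. Nitrocefin was then added from an 800 uM solution, and hydrolysis was followed at 480 nm.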
SARS PLpro yeast – SARS-CoV PLP inhibition in yeast | AID 485353 | Potency, µM (doses to about 32.9 µM), without a hit: top-dose activity, positive = growth rescue, hits mostly activators | S. cerevisiae expressing SARS-CoV PLpro, growth rescue | 330,000 tested, 0.19% active; calls by dose curve; also: 0% is about no effect; nearly all actives have a fitted effect of over 55% in size
Pf growth 48h – inhibits P. falciparum growth in the first generation, 48 h | Potency, µM (doses to about 28.7 µM), for the others: at the highest dose activity change, negative = inhibition, actives largely listed as inhibitors | P. falciparum luciferase growth in erythrocytes, 48 h | 310,000 tested, 5.9% active; also: % is scaled to controls: 0 for no effect and ±100 for the full control effect
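Erythrocytes infected with P. falciparum carrying an integrated firefly luciferase reporter (2% hematocrit, 0.1% parasitemia final) were exposed to compounds in RPMI 1640 with 0.5% Albumax at 37 C, 5% CO2. Growth inhibition was scored as reduced luminescence.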
Pf growth 96h – P. falciparum growth inhibition at 96 hours; P. falciparum luciferase reporter growth, 96 h; 320,000 tested, 6.9% active; Potency, µM (series often up to 28.7 µM), for inactives: top-dose activity change, negative = inhibition, actives largely listed as inhibitors; AID 504834; also: % is scaled to controls: 0 for no effect and ±100 for the full control effect
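Erythrocytes infected with luciferase-expressing P. falciparum were dispensed at 2% hematocrit and 0.05% parasitemia (final), then incubated with compounds 96 hours at 37 C in 5% CO2. Luminescence after detection reagent addition reported growth.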
Sm TGR block – blocks Schistosoma mansoni thioredoxin glutathione reductase; Potency, µM (highest dose often 114 µM), for inactives: top-dose activity change, negative = inhibition, actives largely listed as inhibitors; 360,000 tested, 3% active; purified TGR, DTNB reduction, TNB absorbance 405 nm; Q962Y6; AID 485364; also: % is scaled to controls: 0 for no effect and ±100 for the full control effect; nearly all actives have a fitted effect of over 60% in size
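TGR 20 nM + NADPH 100 uM (dispensed conc.), cpd preinc 15 min RT; start with NADPH (500 uM addition) then DTNB (15 mM addition). Kinetic TNB absorbance, 405 nm filter. Four-parameter Hill fit across titration.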
AmpC detergent – blocks E. coli AmpC beta-lactamase in detergent assay. AmpC hydrolysis of nitrocefin, absorbance 480 nm, 0.01% Triton. P00811. AID 485294. Potency, µM (top dose mostly 114 µM), for the others: at the highest dose activity change, negative = inhibition, hits mostly inhibitors. 370,000 tested, 0.041% active;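 also: 0% = no-compound wells and -100% = no-enzyme wells; nearly all actives have a fitted effect of over 25% in size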
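AmpC (5.3 nM in the dispensed reagent) in 20 mM phosphate pH 7.0 with 0.01% (detergent screen) or 0.0001% Triton X-100 was preincubated with compounds for 15 min at room temperature. Nitrocefin was then added from an 800 uM solution, and hydrolysis was followed at 480 nm.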
Starred values were filed as active, the others as inactive; [ ] = another dose, or the depositor's remark. Unless noted, calls follow the shape of the dose curve; as a rule, active = well fitted curve in the direction sought with a large enough effect; inconclusive = small, poorly fitted or top-dose-only effect, or another doubt; inactive = no such curve, though single readings can be large; an effect the other way counts as inactive or inconclusive. Potency is read from the fitted curve at half-maximal effect.

What do the screens show for `ONC(=Nc1ccccc1)C(=Nc1ccccc1)NO`?
AmpC no deterg: -4%; SARS PLpro yeast: -5%; Pf growth 48h: 38%; Pf growth 96h: 33%; Sm TGR block: 33%; AmpC detergent: inconclusive

Results for Cc1nn(-c2ccc(Cl)cc2)c2nc(-c3cccnc3)cc(C(F)(F)F)c12 ?
Sm TGR block: -9%; AmpC detergent: 1%

How did COCC(=O)Nc1ccccc1-c1ccccc1 do in these assays?
AmpC no deterg: -27%; SARS PLpro yeast: 0%; Pf growth 48h: 7%; Pf growth 96h: 41%; Sm TGR block: 6%; AmpC detergent: inconclusive

Results for Cc1cc(N/N=C/c2ccncc2)c([N+](=O)[O-])cc1[N+](=O)[O-] ?
AmpC no deterg: -12%; SARS PLpro yeast: -1%; Pf growth 48h: inconclusive; Pf growth 96h: inconclusive; Sm TGR block: 8%; AmpC detergent: 6%

What do the screens show for `Cc1ccc(N2C(=O)C3C4C=CC(CC4)C3C2=O)cc1[N+](=O)[O-]` (configuration not stated)?
AmpC no deterg: -9%; SARS PLpro yeast: 3%; Pf growth 48h: 3%; Pf growth 96h: 12%; Sm TGR block: 50µM*; AmpC detergent: inconclusive

What do the screens show for `CCOC(=O)C1CCN(C(=O)Cn2nc(CC)n3c(cc4sccc43)c2=O)CC1`?
Sm TGR block: 4%; AmpC detergent: 15%

How did CCOC(=O)c1cc2[nH]c3ccccc3c2[n+](-c2ccc([N+](=O)[O-])cc2)c1N do in these assays?
AmpC no deterg: -5%; SARS PLpro yeast: 0%; Pf growth 48h: 3.7µM*; Pf growth 96h: inconclusive; Sm TGR block: 1%; AmpC detergent: 1%

How did Oc1ccc(N2CCN(c3ncnc4sc(-c5ccccc5)cc34)CC2)cc1 do in these assays?
AmpC no deterg: -6%; SARS PLpro yeast: 0%; Pf growth 48h: inconclusive; Pf growth 96h: 15µM*; Sm TGR block: -26%; AmpC detergent: -7%

Results for COc1ccc(-c2cc3nc(-c4ccc(C)cc4)cc(C(F)(F)F)n3n2)cc1 ?
Sm TGR block: -23%; AmpC detergent: 1%

Results for C/C(=C/Cc1c(O)cc2oc(C)cc(=O)c2c1O)COC1OC(CO)C(O)C(O)C1O (configuration not stated) ?
AmpC no deterg: -14%; SARS PLpro yeast: 6%; Pf growth 48h: 12%; Pf growth 96h: 15%; Sm TGR block: -14%; AmpC detergent: inconclusive

Results for Cc1ccc(CCNC(=O)c2ccc(CSc3nc4ccncc4n3Cc3ccc(F)cc3)cc2)cc1 ?
Sm TGR block: 1%; AmpC detergent: 21%

How did CCNc1nc(OC)nc(SCC(N)=O)n1 do in these assays?
Pf growth 48h: -1%; Pf growth 96h: 41%; Sm TGR block: 1%; AmpC detergent: -2%

What do the screens show for `Cc1ccc(Cl)cc1NC(=S)N(Cc1cccnc1)Cc1ccccc1Cl`?
AmpC no deterg: -22%; SARS PLpro yeast: -14%; Pf growth 48h: 13µM*; Pf growth 96h: 20%; Sm TGR block: 8%; AmpC detergent: -9%

What do the screens show for `O=C(CSc1nc2c(sc3ccccc32)c(=O)n1Cc1ccco1)NCC1CCCO1` (configuration not stated)?
AmpC no deterg: -7%; SARS PLpro yeast: 1%; Pf growth 48h: 8.3µM*; Pf growth 96h: 9.3µM*; Sm TGR block: 0%; AmpC detergent: -8%

Results for O=C(CSc1nc2ccccc2s1)c1ccc(O)cc1O ?
AmpC no deterg: 7.1µM*; SARS PLpro yeast: -4%; Pf growth 48h: 33%; Pf growth 96h: 45%; Sm TGR block: 1%; AmpC detergent: -3%

What do the screens show for `CCC(=O)Nc1ccc(-c2nnc(-c3ccccc3)o2)cc1`?
AmpC no deterg: -15%; SARS PLpro yeast: 2%; Pf growth 48h: 262%; Pf growth 96h: 51%; Sm TGR block: 2%; AmpC detergent: 0%

How did CC(C)=CCC/C(C)=C/CNC(=O)C[C@H]1C[C@H](C(=O)N(C(C)C)C(C)C)[C@@]2(C)c3[nH]c4cc(-c5ccco5)ccc4c3CCN2C1=O do in these assays?
AmpC no deterg: 14%; SARS PLpro yeast: -1%

What do the screens show for `CCOC(=O)c1sc(SC)c2c1CCCC2=O`?
AmpC no deterg: -6%; SARS PLpro yeast: 0%; Pf growth 48h: 45%; Pf growth 96h: 27%; Sm TGR block: -5%; AmpC detergent: 3%

How did Cc1ccc(CNS(=O)(=O)c2ccc3c(c2)CCN3C(=O)C2CCC2)cc1 do in these assays?
AmpC no deterg: -29%; SARS PLpro yeast: -2%; Pf growth 48h: 18%; Pf growth 96h: 13µM*; Sm TGR block: 0%; AmpC detergent: -1%

Results for Cc1ccc(NC(=O)c2cc3c(s2)CCCC3)cc1 ?
AmpC no deterg: -42%; SARS PLpro yeast: -6%; Pf growth 48h: 207%; Pf growth 96h: 196%; Sm TGR block: -2%; AmpC detergent: 1%

What do the screens show for `O=C1C2CC=C(Cl)CC2C(=O)N1CC1OCCc2ccccc21` (configuration not stated)?
AmpC no deterg: -2%; SARS PLpro yeast: -3%; Pf growth 48h: -7%; Sm TGR block: 79µM*; AmpC detergent: -3%

What do the screens show for `COc1ccc2oc(C(=O)OCC(=O)N(CCC#N)c3ccccc3)c(C)c2c1`?
AmpC no deterg: 70%; SARS PLpro yeast: 1%; Pf growth 48h: inconclusive; Pf growth 96h: inconclusive; Sm TGR block: -10%; AmpC detergent: 2%

What do the screens show for `Cc1ccc(NC(=O)C2CC(=O)NC(Nc3cccc(C)c3)=N2)cc1` (configuration not stated)?
AmpC no deterg: -11%; SARS PLpro yeast: -1%; Pf growth 48h: 16%; Pf growth 96h: 2.1µM*; Sm TGR block: 1%; AmpC detergent: inconclusive

What do the screens show for `COc1ccc(/C=N\NC(=O)c2cc(O)c(O)c(O)c2)cc1COc1ccc(C(=O)OCC(C)C)cc1`?
AmpC no deterg: 10µM*; SARS PLpro yeast: 5%; Pf growth 48h: 2.9µM*; Pf growth 96h: inconclusive; Sm TGR block: -34%; AmpC detergent: 3%

What do the screens show for `CCc1ccccc1NC(=O)CSc1ccsc1[N+](=O)[O-]`?
AmpC no deterg: inconclusive; SARS PLpro yeast: -1%; Pf growth 48h: -10%; Pf growth 96h: 2.3µM*; Sm TGR block: -33%; AmpC detergent: -11%

What do the screens show for `O=C(NCCCN1CCOCC1)c1cc(-c2ccc(Cl)s2)nc2ccccc12`?
AmpC no deterg: 114%; SARS PLpro yeast: 7%; Pf growth 48h: 17µM*; Pf growth 96h: inconclusive; Sm TGR block: 2%; AmpC detergent: -18%

Results for N#C/C(=C/c1ccc(N2CCOCC2)o1)c1nc2ccccc2[nH]1 ?
AmpC no deterg: -32%; SARS PLpro yeast: -11%; Pf growth 48h: 101%; Pf growth 96h: 8%; Sm TGR block: inconclusive; AmpC detergent: -5%

Results for CC(=O)Nc1ccc(NC(=O)c2c(C)nn(-c3ccccc3)c2Cl)cc1C ?
AmpC no deterg: 94%; SARS PLpro yeast: 1%; Pf growth 48h: 7%; Pf growth 96h: 14%; Sm TGR block: -76%; AmpC detergent: 3%
